Assay [1] in a line: NCI Yeast Anticancer Drug Screen. Data for the rad50 strain (AID 155).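 Also: 0% = growth of vehicle-only cultures of the same strain.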 The settings on record: S. cerevisiae rad50 strain growth inhibition, hits give high values. In outline: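 Yeast carrying a defined DNA repair defect were exposed to test compounds, and growth was compared with vehicle-treated controls to give percent inhibition.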
Assay [2] is described as follows: NCI Yeast Anticancer Drug Screen. Data for the mec2-1 strain (AID 157). Particulars: S. cerevisiae mec2-1 strain, hits give high values. A digest of the protocol:
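Strain: mec2-1 (DNA repair/cell cycle alteration). Compound exposure, then growth measured; inhibition expressed relative to vehicle.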

The nature of assay [3]: NCI Yeast Anticancer Drug Screen. Data for the sgs1 mgt1 strain (AID 161).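 Also: 0% = growth of cultures given vehicle only.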 The settings on record: S. cerevisiae sgs1 mgt1 strain, hits give high values. A digest of the protocol:
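Read-out: growth inhibition vs vehicle controls. Cells: mutant yeast strain deficient in DNA damage repair.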

Assay [4] in a line: NCI Yeast Anticancer Drug Screen. Data for the cln2 rad14 strain (AID 165).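 Also: 0% = growth equal to vehicle treated cultures.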 The settings on record: S. cerevisiae cln2 rad14 strain, hits give high values. In outline:
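Compounds are applied to the cln2 rad14 yeast strain, and growth is then compared with that of vehicle-treated cultures to give inhibition.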

Assay [5] is described as follows: NCI Yeast Anticancer Drug Screen. Data for the bub3 strain (AID 167). The settings on record: S. cerevisiae bub3 mutant strain, hits give high values. In outline: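 Compounds were applied to a genetically altered yeast strain carrying a cell-cycle control defect. Growth inhibition was scored against vehicle-treated controls.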
The nature of assay [6]: NCI Yeast Anticancer Drug Screen. Data for the mlh1 rad18 strain (AID 175). The settings on record: S. cerevisiae mlh1 rad18 strain growth inhibition, hits give high values. A digest of the protocol: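 Read-out is yeast growth inhibition, calculated against vehicle-only controls. The compound was applied to a strain engineered with DNA damage repair alterations.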
The mark [7] stands for this setting: at 5.0 µM (retest, dose inferred, filed as 0.5).
[8] abbreviates: at 50.0 µM (retest, dose inferred, filed as 5.0).

The panel holds about 79,000 compounds, 15% with a hit somewhere; the sample as a whole holds those more often. Values without a mark were called inactive. Active and inactive are the calls of the source. Rule as the data show it: active = growth inhibition above about 70%; inactive = the rest.

As for `OC(C/C(=N\N=C(/CC(O)(C(F)(F)F)C(F)(F)F)c1ccccc1)c1ccccc1)(C(F)(F)F)C(F)(F)F`, the growth inhibition in assay [1] (setting [7]) was -2%; in assay [1] (setting [8]), 2%; in assay [1] (at 50.0 µM), 62.6%; in assay [2] (setting [7]), -6%; in assay [2] (setting [8]), -11%; in assay [2] (at 50.0 µM) it was 51%. Moreover, the growth inhibition in assay [3] (setting [7]) is -7%; in assay [3] (setting [8]) it was -17%; in assay [3] (at 50.0 µM), 50.9%; in assay [4] (setting [7]) it was 6%; in assay [4] (setting [8]) it was 12%; in assay [4] (at 50.0 µM) it was 62.1%. Besides, the growth inhibition in assay [5] (setting [7]) was 1%; in assay [5] (setting [8]), -5%; in assay [5] (at 50.0 µM) it was 69%; in assay [6] (setting [7]) it was -8%; in assay [6] (setting [8]), 3%; in assay [6] (at 50.0 µM), 71.1% (active).
Regarding `OC(CCN1CCOCC1)(c1cccc(Cl)c1)C1CCCCC1` (stereo not given), the growth inhibition was 3% in assay [1] (setting [7]); 45% in assay [1] (setting [8]); 72.1% (active) in assay [1] (at 50.0 µM); 1% in assay [2] (setting [7]); 19% in assay [2] (setting [8]); -0.6% in assay [2] (at 50.0 µM). Also, the growth inhibition was 0% in assay [3] (setting [7]); 73% (active) in assay [3] (setting [8]); 45.7% in assay [3] (at 50.0 µM); 2% in assay [4] (setting [7]); 40% in assay [4] (setting [8]); -26.9% in assay [4] (at 50.0 µM). Besides, the growth inhibition in assay [5] (setting [7]) was 2%; in assay [5] (setting [8]) it was 68%; in assay [5] (at 50.0 µM), 75.4% (active); in assay [6] (setting [7]), 2%; in assay [6] (setting [8]), 58%; in assay [6] (at 50.0 µM), 40.8%.
With `Cc1c(C2Cc3ccccc3N2C(=O)/C=C\C(=O)O)c2ccccc2n1C` (stereo not given), the growth inhibition was 33% in assay [1] (setting [7]); 32% in assay [1] (setting [8]); 74.8% (active) in assay [1] (at 50.0 µM); 25% in assay [2] (setting [7]); 35% in assay [2] (setting [8]); 33.4% in assay [2] (at 50.0 µM). Moreover, the growth inhibition in assay [3] (setting [7]) was 39%; in assay [3] (setting [8]) it was 34%; in assay [3] (at 50.0 µM), 40.4%; in assay [4] (setting [7]) it was 31%; in assay [4] (setting [8]), 35%; in assay [4] (at 50.0 µM), 53.5%. Besides, the growth inhibition in assay [5] (setting [7]) was 38%; in assay [5] (setting [8]) it was 38%; in assay [5] (at 50.0 µM) it was 32.6%; in assay [6] (setting [7]), 42%; in assay [6] (setting [8]), 35%; in assay [6] (at 50.0 µM), 22.4%.
Consider `CCCCCCCCCCCCCCCCCC(=O)OC(C)CCC1CCCO1` (stereo not given), for which the growth inhibition was 4% in assay [1] (setting [7]); -6% in assay [1] (setting [8]); 26.4% in assay [1] (at 50.0 µM); 1% in assay [2] (setting [7]); 0% in assay [2] (setting [8]); 12.8% in assay [2] (at 50.0 µM). The growth inhibition in assay [3] (setting [7]) was 5%; in assay [3] (setting [8]), 11%; in assay [3] (at 50.0 µM) it was 5.9%; in assay [4] (setting [7]), 5%; in assay [4] (setting [8]), 3%; in assay [4] (at 50.0 µM), 0.1%. The growth inhibition in assay [5] (setting [7]) is 1%; in assay [5] (setting [8]) it was -2%; in assay [5] (at 50.0 µM) it was -5.95%; in assay [6] (setting [7]), 1%; in assay [6] (setting [8]), -58%; in assay [6] (at 50.0 µM), 13%.
For the molecule `O=C1Oc2cc3c(c4cccc1c24)OCN(c1ccccc1)C3`, the growth inhibition is -22% in assay [1] (setting [7]); 25% in assay [1] (setting [8]); 62.5% in assay [1] (at 50.0 µM); -24% in assay [2] (setting [7]); 19% in assay [2] (setting [8]); 49.9% in assay [2] (at 50.0 µM). In addition, the growth inhibition in assay [3] (setting [7]) was -11%; in assay [3] (setting [8]) it was 18%; in assay [3] (at 50.0 µM), 78.2% (active); in assay [4] (setting [7]) it was -15%; in assay [4] (setting [8]) it was 15%; in assay [4] (at 50.0 µM), 35%. Moreover, the growth inhibition in assay [5] (setting [7]) is -17%; in assay [5] (setting [8]), 25%; in assay [5] (at 50.0 µM) it was 49%; in assay [6] (setting [7]), -5%; in assay [6] (setting [8]) it was 49%; in assay [6] (at 50.0 µM) it was 58%.
For `Cc1ccc2nc(CC(=O)c3cccnc3)c(CC(=O)c3cccnc3)nc2c1`, the growth inhibition in assay [1] (setting [7]) is 7%; in assay [1] (setting [8]) it was 95% (active); in assay [1] (at 50.0 µM) it was 76.3% (active); in assay [2] (setting [7]) it was 12%; in assay [2] (setting [8]) it was 94% (active); in assay [2] (at 50.0 µM), 63.2%. Also, the growth inhibition in assay [3] (setting [7]) is -1%; in assay [3] (setting [8]) it was 87% (active); in assay [3] (at 50.0 µM), 66.7%; in assay [4] (setting [7]) it was 14%; in assay [4] (setting [8]) it was 96% (active); in assay [4] (at 50.0 µM), 76.3% (active). In addition, the growth inhibition in assay [5] (setting [7]) is 8%; in assay [5] (setting [8]) it was 93% (active); in assay [5] (at 50.0 µM), 60.7%; in assay [6] (setting [7]) it was 1%; in assay [6] (setting [8]) it was 91% (active); in assay [6] (at 50.0 µM) it was 60.5%.
As to `Cc1ccc([Si](O)(c2ccc(C)cc2)c2ccc(C)cc2)cc1`, the growth inhibition in assay [1] (setting [7]) was 85% (active); in assay [1] (setting [8]) it was 92% (active); in assay [1] (at 50.0 µM), 95.2% (active); in assay [2] (setting [7]), 78% (active); in assay [2] (setting [8]), 94% (active); in assay [2] (at 50.0 µM) it was 93% (active). Also, the growth inhibition was 71% (active) in assay [3] (setting [7]); -27% in assay [3] (setting [8]); 93.5% (active) in assay [3] (at 50.0 µM); 67% in assay [4] (setting [7]); 90% (active) in assay [4] (setting [8]); 93.6% (active) in assay [4] (at 50.0 µM). The growth inhibition was 75% (active) in assay [5] (setting [7]); 92% (active) in assay [5] (setting [8]); 86.3% (active) in assay [5] (at 50.0 µM); 84% (active) in assay [6] (setting [7]); 93% (active) in assay [6] (setting [8]); 94.4% (active) in assay [6] (at 50.0 µM).
Take `Cc1cc2c(cc1O)CC[C@@H]1[C@@H]2CC[C@]2(C)[C@@H](O)CC[C@@H]12`: the growth inhibition in assay [1] (setting [7]) is -29%; in assay [1] (setting [8]), -27%; in assay [1] (at 50.0 µM) it was 38.5%; in assay [2] (setting [7]), -25%; in assay [2] (setting [8]) it was -16%; in assay [2] (at 50.0 µM), 35.2%. For the same molecule, the growth inhibition in assay [3] (setting [7]) was -32%; in assay [3] (setting [8]), -32%; in assay [3] (at 50.0 µM), 68%; in assay [4] (setting [7]), -9%; in assay [4] (setting [8]) it was -17%; in assay [4] (at 50.0 µM), 50.2%. In addition, the growth inhibition in assay [5] (setting [7]) was -42%; in assay [5] (setting [8]) it was -29%; in assay [5] (at 50.0 µM) it was 37.5%; in assay [6] (setting [7]) it was -35%; in assay [6] (setting [8]), -22%; in assay [6] (at 50.0 µM), 50%.
With `COc1ccc(C2CC(c3sc(Nc4ccc(C)cc4)nc3C)=NN2)cc1` (stereo not given), the growth inhibition in assay [1] (setting [7]) is -1%; in assay [1] (setting [8]), 20%; in assay [1] (at 50.0 µM) it was 80.3% (active); in assay [2] (setting [7]), -33%; in assay [2] (setting [8]), 60%; in assay [2] (at 50.0 µM), 62%. Moreover, the growth inhibition in assay [3] (setting [7]) is -2%; in assay [3] (setting [8]), 16%; in assay [3] (at 50.0 µM), 71.4% (active); in assay [4] (setting [7]) it was -1%; in assay [4] (setting [8]), 38%; in assay [4] (at 50.0 µM), 69.1%. For the same molecule, the growth inhibition in assay [5] (setting [7]) is -4%; in assay [5] (setting [8]) it was 32%; in assay [5] (at 50.0 µM) it was 12.2%; in assay [6] (setting [7]), -2%; in assay [6] (setting [8]), 31%; in assay [6] (at 50.0 µM), 59.9%.
Regarding `CC(C)=CCc1c(O)cc(O)c2c1OC(c1ccc(O)cc1)C(O)C2=O` (stereo not given), the growth inhibition was -9% in assay [1] (setting [7]); 98% (active) in assay [1] (setting [8]); 93.2% (active) in assay [1] (at 50.0 µM); 1% in assay [2] (setting [7]); 99% (active) in assay [2] (setting [8]); 94% (active) in assay [2] (at 50.0 µM). Also, the growth inhibition in assay [3] (setting [7]) was -4%; in assay [3] (setting [8]), 99% (active); in assay [3] (at 50.0 µM), 93.8% (active); in assay [4] (setting [7]), 20%; in assay [4] (setting [8]), 99% (active); in assay [4] (at 50.0 µM), 91.5% (active). Besides, the growth inhibition in assay [5] (setting [7]) is 5%; in assay [5] (setting [8]) it was 99% (active); in assay [5] (at 50.0 µM), 92% (active); in assay [6] (setting [7]) it was -2%; in assay [6] (setting [8]), 99% (active); in assay [6] (at 50.0 µM), 92.5% (active).

The values are drawn from PubChem BioAssay (NCI).
